# Laboratory results: PubChem BioAssay AID588855 (National Center for Advancing Translational Sciences (NCATS), 2011)
# Out of some 410,000 compounds screened, about 5,000 (1.2%) were called active. Roughly 13% stayed inconclusive and do not appear here. Many of the other results were omitted from the sample, so actives are more common in it than they were. Values without a mark were called inactive. Calls come from the whole dose curve; as a rule, active = well fitted inhibition curve with a large enough effect; inconclusive = small, poorly fitted or top-dose-only effect; inactive = no such curve, though single readings can be large or run the other way.
# Assay: qHTS for Inhibitors of TGF-b; note: nearly all actives have a fitted effect of over 65% in size
# Conditions: HepG2 CAGA-GFP TGF-b/SMAD3 reporter, GFP fluorescence, 18 h, TGF-beta stimulated, 500 pg/mL final; series mostly up to 46.1 µM; activity, negative = inhibition: at the top concentration
# Description: TGF-b is a main component in the TGF-b signaling pathway which plays diverse roles in cellular and development pathways. TGF-b is the mediated by the transcription factors Smads. Although the Smad-dependent pathway is the primary canonical TGF-b signaling node, TGF-b1 can also activate alternative signaling pathways, including those involving MAPK (ERK, JNK and p38). This interaction may mediate or enhance Smad-dependent responses, or can exert Smad-independent effects. The complexity of this signaling cascade allows the TGF-b superfamily to perform unique, overlapping or redundant functions. We believe that targeting the TGF-beta pathway at the Smad-transcription factor level may eliminate the consequences of disrupting the entire pathway and offer specificity without affecting other signaling pathways. Smad3 is the primary transducer of TGF-b's signals and Smad3 regulates many functions attributed to TGF-b signaling. We hypothesize that Smad3 inhibitors will selectively eliminate Smad3-specific TGF-beta signals without undesired off-target effects. We aim to identify Smad3-small molecule antagonists using a quantitative high throughput screening (qHTS) approach.
# A high-throughput assay was developed to screen the NIH Molecular Libraries Small Molecule Repository (MLSMR). This is a cell based assay, where TGF-b is tagged with GFP. A counterscreen is run that looks at cytotoxicity (please see summary AID).
# MH087449NIH Chemical Genomics Center [NCGC]
# NIH Molecular Libraries Probe Centers Network [MLPCN]
# Assay Submitter (PI): Sushil Rane, National Institute of […]
# Suspensions of trypsinized HEPG2 CAGA-GFP cells were dispensed into white, tissue culture-treated, solid 1536-well plates at 5uL/well (1000 cells/well final concentration) in DMEM medium supplemented with 1% FBS. Plates were incubated at 37 degrees C for 2 hours, after which 23 nL of compounds or DMSO were delivered to each well using a pin tool. One uL of recombinant TGF-beta in DMEM (1% FBS) was then dispensed (500 pg/mL final concentration), and plates were incubated at 37 degrees C for 18 hours. The plates were measured on an Acumen eX3 Explorer plate reader for GFP fluorescence (ex488/em500-530). GFP values were calculated by determining the mean GFP fluorescence of individual cells, and compiling these values for each well to determine a total well GFP signal. The %Activity was determined from the corrected fluorescence values. A titration of the known TGF-B inhibitor SB431542 was included to monitor plate performance, while unstimulated HEPG2 (-TGF-B) control wells were used to normalize %Activity of identified inhibitors; unstimulated wells corresponded to 100%Activity (full inhibition), while stimulated cell controls (+DMSO) were used to normalize 0%Activity (no inhibition).
# Concentration-response curves were fitted to the signals arising from the resulting fluorescence. The concentration-effect curves were then classified based on curve quality (r2), response magnitude and degree of measured activity, and compounds were subsequently categorized based on their curve class.
# Potency is the fitted concentration of half-maximal effect.
SMILES,"activity, negative = inhibition [%]",Potency
COc1ccc(-c2c(-c3ccc(OC)cc3O)nc(C)nc2C(F)(F)F)cc1,-4.38,–
Cc1cccc(N2CCN(C(=O)c3oc(=O)c4ccccc4c3-c3ccccc3)CC2)c1C,0,–
Cc1ccc(-c2nc(CSCC(=O)NC3CCN(Cc4ccccc4)CC3)c(C)o2)cc1,–,11.2 µM (active)
COC(=O)c1ccc(NC(=O)c2cccc3c2C(=O)N(C2CCCCC2)C3)cc1,6.39,–
O=C(c1cnn2c1NC(=C1CC1)C=C2C(F)F)N1CCc2ccccc2C1,-8.04,–
COc1ccc(CNC(=O)c2cc3c(=O)[nH]c4ccc(C)cc4c3s2)c(OC)c1,-24.9,–
O=C(CN1C(=O)COc2ccc(S(=O)(=O)N3CCOCC3)cc21)N1CCN(c2cccc(Cl)c2)CC1,11.3,–
CC(=O)c1ccc(Nc2nc(C(N)c3ccccc3)cs2)cc1 (centres undefined),-0.831,–
N#C/C=C/N1CCN(Cc2ccc3c(c2)OCO3)CC1,1.39,–
O=C(/C=C/Nc1ccccc1)c1cnc(-c2ccccc2)s1,1.26,–
Nc1ccccc1N,-6.36,–
CN(C)C(=O)c1cccc(-c2cnc3sc(NCc4ccc5c(c4)OCO5)nn23)c1,–,10 µM (active)
CCCNC(=O)c1ccc(Cn2c(SCC(N)=O)nc3ccccc3c2=O)cc1,6.6,–
Cc1nn(-c2ccc(N3CCCCC3)nn2)c(C)c1CCC(=O)NCc1ccc(F)cc1,-26.8,–
C=CCSc1nsc(NC(=O)Nc2cccc(C(C)=O)c2)n1,–,3.55 µM (active)
OC[C@@H]1O[C@H](n2cnc3c(SCc4ccccc4)ncnc32)[C@H](O)[C@H]1O,-27.6,–
COc1ccccc1NC(=O)CSc1oc(-c2ccco2)nc1S(=O)(=O)c1ccc(Br)cc1,-1.11,–
COc1cccc(CNC(=O)C(NS(=O)(=O)c2ccc3nc(C)sc3c2)C(C)C)c1 (centres undefined),-0.357,–
Cc1ccc(CC2(C)C(=O)Nc3ccc(OC(F)(F)F)cc32)cc1 (centres undefined),–,15.8 µM (active)
CCOC(=O)c1c(NC(=O)/C(C#N)=C/c2ccccc2)sc2c1CCC2,-10.7,–
N#Cc1ccc[n+](CC(=O)c2ccc(O)c(O)c2)c1,18.3,–
COc1ccc(C2=NC(c3ccncc3)=Nc3ccc(Br)cc3N2)cc1,-2.9,–
COc1cccc(N2CC(NC(=O)/C=C\c3ccccc3)CC2=O)c1 (centres undefined),-8.37,–
Cc1ccc(S(=O)(=O)N2[C@@H](c3cccc(Cl)c3)C(C(=O)O)=CC[C@H]2c2ccc(Cl)c(Cl)c2)cc1,–,15.8 µM (active)
COc1cc(NC(=O)c2cncc(-c3ccc(C#N)cc3)c2)cc(C(=O)Nc2cccc(C(F)(F)F)c2)c1,-10.5,–

SMILES,"activity, negative = inhibition [%]",Potency
CN(N=O)c1ccc(C=C2c3ccccc3-c3ccccc32)cc1,15.6,–
Fc1ccc(C(Nc2ccc(Cl)c(C(F)(F)F)c2)c2nnc(-c3ccccc3)o2)cc1 (centres undefined),–,10 µM (active)
COC(=O)c1nc(NC(=O)c2ccc(C(C)(C)C)cc2)n[nH]1,-3.02,–
CCc1cccc(NC(=O)Cn2nc(CC)n3c(cc4cc(C)ccc43)c2=O)c1,-2.34,–
CCOC(=O)c1c(C)[nH]c(CCC(=O)Nc2ccc(OC)c(OC)c2)c1C,-4.89,–
COc1ccc(CC(N)c2csc(NC(=O)Nc3ccc(C(C)C)cc3)n2)cc1 (centres undefined),-98.2,–
CC(=O)c1cccc(-c2cnc3c(NC=O)cc(-c4ccc(N(C)C)cc4)cn23)c1,–,4.47 µM (active)
Cc1ccc([N+](=O)[O-])cc1S(=O)(=O)N1CCCN(C)CC1,-1.45,–
COc1ccc(CC(=O)NCCc2sc3nc(-c4ccc(OC)cc4)nn3c2C)cc1,-12,–
COc1ccc(NC(=O)C(=O)NCc2ccco2)cc1,4.07,–
O=C(NCc1cn2ccsc2n1)Nc1cccc(Cl)c1,5.96,–
CCC(C)N(C(=O)CSc1nnnn1-c1ccccc1OC)C1CCS(=O)(=O)C1 (centres undefined),-8.36,–
CCCC(=O)Nc1ccc2oc(-c3ccc(O)c(Br)c3)nc2c1,0.0308,–
CN(C)CCNC(=O)c1ccc(-c2cn3c(-c4ccc(Oc5ccccc5)cc4)cnc3cn2)cc1,–,11.2 µM (active)
CCOc1ccc(N(CC)S(=O)(=O)N2CCCC(C(=O)NCc3ccc(Cl)cc3)C2)cc1 (centres undefined),–,17.8 µM (active)
CN(c1ccccc1)S(=O)(=O)c1ccc(C(=O)N2CCN(c3ccccc3Cl)CC2)cc1,–,15.8 µM (active)
CCc1nc2c(OCc3ccc(C(=O)OC)cc3)cccn2c1N(C)C(=O)C(C)C,-7.08,–
Cc1cc(C)cc(NC(=O)Cc2csc(C)n2)c1,0,–
Cc1ccc(-c2cn3c(n2)sc2cc(C(=O)NCc4cccs4)ccc23)c(C)c1,-4.09,–
COc1cn(CC(=O)Nc2cccc(C)c2C)c(CN2CCCCC2)cc1=O,26.1,–
CCOC(=O)Nc1ccc2c(c1)N(C(=O)CCN1CCN(CCO)CC1)c1ccccc1CC2,-2.31,–
CC1(C)CC(=O)C=C(NCCCNC2CCCCC2)C1,-17.7,–
Cc1oc(C)c2c(=O)cc(-c3ccc4c(c3)OCO4)cc(OC(=O)c3ccc(Cl)cc3)c12,59.8,–
O=C1COc2ccc(-c3csc(-c4ccc(Cl)cc4)n3)cc2N1,4.59,–
